The source of these data is PubChem BioAssay.

A short description of assay [1]: compound effects on lung adenocarcinoma cell viability – A549, calcein-AM fluorescence, 48 h, basal, profiling panel (AID 1162). Also: test concentration not given here. The settings on record: higher = more signal.
Assay [2] in a line: compound effects on differentiated 3T3-L1 adipocyte viability – cell-based, 3T3-L1 adipocytes, calcein-AM fluorescence, 48 h, basal, profiling panel (AID 1163). Also: test concentration not given here. The settings on record: 3T3-L1 adipocytes viability, higher = more signal.
The nature of assay [3]: compound effects on hepatocellular carcinoma cell viability – HepG2, calcein-AM fluorescence, 48 h, basal, profiling panel (AID 1164). Also: test concentration not given here. As to conditions: higher = more signal.
The nature of assay [4]: compound effects on multiple myeloma cell viability – MM1S, calcein-AM fluorescence, 48 h, basal, profiling panel (AID 1165). Also: test concentration not given here. As to conditions: higher = more signal.
Assay [5] is described as follows: calcein-AM signal in unstimulated myeloma cells – cell-based, calcein-AM fluorescence, 48 h, PK04 Diversity Set, profiling panel (AID 1166).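 Also: cells grown under basal conditions without added stimulus; test concentration not given here.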 The settings on record: RPMI8226 myeloma viability, higher = more signal.
A short description of assay [6]: JC-1 mitochondrial signal, unstimulated HepG2 cells – cell-based, JC-1 fluorescence, 24 h, 100 nL compound, profiling panel (AID 1167). Also: test concentration not given here. The settings on record: HepG2 mitochondrial potential, higher = more signal.
Assay [7] is described as follows: JC-1 mitochondrial signal, unstimulated adipocytes – cell-based, JC-1 fluorescence, 3T3-L1 adipocytes, 24 h, 100 nL compound, profiling panel (AID 1168). Also: test concentration not given here. As to conditions: JC-1 mitochondrial fluorescence, higher = more signal, called active from +8 up or from −8 down.
A short description of assay [8]: JC-1 mitochondrial signal, unstimulated myeloma cells – cell-based, JC-1 fluorescence, RPMI8226, 24 h, 100 nL compound, profiling panel (AID 1169). Also: test concentration not given here. As to conditions: JC-1 mitochondrial potential fluorescence, higher = more signal.
Assay [9] can be described thus: JC-1 mitochondrial signal, unstimulated MM1S myeloma – cell-based, JC-1 fluorescence, 24 h, 100 nL compound, profiling panel (AID 1170). Also: test concentration not given here. As to conditions: MM1S mitochondrial potential, higher = more signal.
The nature of assay [10]: resazurin metabolic signal in A549 cells – cell-based, resazurin fluorescence, 24 h, PK04 Diversity Set, profiling panel (AID 1171). Also: test concentration not given here. The settings on record: A549 viability, higher = more signal, called active from +8 up or from −8 down.
A short description of assay [11]: resazurin metabolic signal in HepG2 cells – cell-based, resazurin fluorescence, 24 h, PK04 Diversity Set, profiling panel (AID 1172). Also: test concentration not given here. As to conditions: HepG2 viability, higher = more signal.
Assay [12] in a line: budding yeast growth changes without added modifier – OD600, strain BY4716, 24 h, basal condition, primary screen (AID 1173). The settings on record: S. cerevisiae BY4716 growth, OD600, 24 h; higher = more signal, called active from +8 up or from −8 down.
The nature of assay [13]: viability profiling in MM1S myeloma cells – cell-based, resazurin fluorescence, basal, 24 h, PK04 Diversity Set, profiling panel (AID 1174). Also: test concentration not given here. As to conditions: higher = more signal, called active from +8 up or from −8 down.
In assay [14] the target is Dihydroorotate dehydrogenase (quinone), mitochondrial (Plasmodium falciparum (isolate 3D7)) (UniProt Q08210). Description: inhibition of P. falciparum DHODH – biochemical, C-terminal His tag, absorbance 600 nm, primary screen (AID 1175).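 Also: recombinant parasite enzyme with a five histidine tag at its C terminus; test concentration not given here.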 The settings on record: PfDHODH enzyme, DCIP absorbance 600 nm; higher = more signal, called active from +8 up or from −8 down.
Assay [15] in a line: inhibition of PAO1 biofilm formation – strain PAO1, LB-PBS medium, absorbance 600 nm, primary screen (AID 1176). Also: test concentration not given here. The settings on record: P. aeruginosa PAO1 growth/biofilm, A600, 12 h; higher = more signal.
Assay [16] in a line: growth modulation of vineyard yeast isolate – strain RM11-1a, OD600, basal, 24 h, primary screen (AID 1177).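 Also: cultures grown under basal conditions with no added stressor; test concentration not given here.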 As to conditions: S. cerevisiae RM11-1a growth, OD600, 24 h; higher = more signal, called active from +8 up or from −8 down.
The nature of assay [17]: growth of efflux-deficient E. coli DRC39 – strain DRC39, OD650, 24 h, E. coli filamentation inducers, primary screen (AID 1178).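 Also: growth measured as culture turbidity by optical density at 650 nm; test concentration not given here.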 As to conditions: E. coli DRC39 acrAB, higher = more signal, called active from +8 up or from −8 down.
The nature of assay [18]: growth of efflux-deficient E. coli DRC39 – strain DRC39, OD650, 48 h, E. coli filamentation inducers, primary screen (AID 1179).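 Also: screen aims at cell division blockers that make cells filament.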 As to conditions: E. coli DRC39 delta-acrAB growth, higher = more signal, called active from +8 up or from −8 down.
The nature of assay [19]: viability profiling in RPMI8226 myeloma cells – cell-based, resazurin fluorescence, basal, 24 h, PK04 Diversity Set, profiling panel (AID 1180).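 Also: RPMI8826 multiple myeloma cell line at 5000 cells per well; test concentration not given here.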 The settings on record: higher = more signal.
The target in assay [20] is E3 ubiquitin-protein ligase XIAP (Homo sapiens) (UniProt P98170). Description: small molecules binding XIAP protein – biophysical, small-molecule microarray, fluorescence 635 nm, primary screen (AID 1181).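 Also: score merges 667 nm emission and signal to noise over triplicate slides.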 The settings on record: higher = more signal.

Active and inactive are the calls of the source. Unless noted, no rule for the calls is given here.

Sequence of Dihydroorotate dehydrogenase (quinone), mitochondrial (Plasmodium falciparum (isolate 3D7)) (Q08210 whole entry, looked up): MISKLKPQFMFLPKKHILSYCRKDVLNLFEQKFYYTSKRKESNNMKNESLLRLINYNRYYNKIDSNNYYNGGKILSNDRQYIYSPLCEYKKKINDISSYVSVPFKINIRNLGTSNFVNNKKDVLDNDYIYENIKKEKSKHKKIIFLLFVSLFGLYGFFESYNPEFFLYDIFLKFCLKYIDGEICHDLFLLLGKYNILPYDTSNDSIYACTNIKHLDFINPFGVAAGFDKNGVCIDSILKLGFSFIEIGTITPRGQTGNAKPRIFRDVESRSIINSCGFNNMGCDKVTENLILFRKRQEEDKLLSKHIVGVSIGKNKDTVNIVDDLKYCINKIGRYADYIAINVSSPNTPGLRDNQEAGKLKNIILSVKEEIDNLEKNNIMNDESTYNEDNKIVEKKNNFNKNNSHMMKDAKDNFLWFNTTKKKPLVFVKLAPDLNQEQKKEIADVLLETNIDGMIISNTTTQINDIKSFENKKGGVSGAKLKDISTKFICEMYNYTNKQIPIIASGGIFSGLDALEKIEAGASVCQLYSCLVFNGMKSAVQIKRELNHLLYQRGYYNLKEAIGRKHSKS
Sequence of E3 ubiquitin-protein ligase XIAP (Homo sapiens) (P98170 whole entry, looked up): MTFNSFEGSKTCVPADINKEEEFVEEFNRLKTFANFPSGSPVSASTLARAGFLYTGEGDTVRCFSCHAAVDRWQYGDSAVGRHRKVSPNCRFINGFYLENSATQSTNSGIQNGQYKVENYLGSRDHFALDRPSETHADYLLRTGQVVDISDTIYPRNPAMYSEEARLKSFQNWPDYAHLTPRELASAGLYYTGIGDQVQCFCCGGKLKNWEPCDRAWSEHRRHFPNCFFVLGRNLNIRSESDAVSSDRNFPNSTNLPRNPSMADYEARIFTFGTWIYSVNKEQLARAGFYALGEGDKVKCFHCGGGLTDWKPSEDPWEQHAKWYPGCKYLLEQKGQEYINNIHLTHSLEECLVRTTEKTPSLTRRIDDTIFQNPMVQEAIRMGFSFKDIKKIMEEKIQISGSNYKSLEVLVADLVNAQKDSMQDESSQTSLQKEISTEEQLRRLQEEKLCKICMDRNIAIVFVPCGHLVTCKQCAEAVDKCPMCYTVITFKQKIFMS

Consider `C[C@@H]1ON(c2ccc(C(=O)OC(C)(C)C)cc2)[C@H](c2ccc(O)cc2)[C@H]1C(=O)N1C(=O)OC[C@H]1Cc1ccccc1`, for which the z-score in assay [1] was -1.68; in [2], 0.82; in assay [3] it was -4.85; in assay [4] it was -3.31; in assay [5], -4.04; in [6], -3.38. In addition, the z-score in assay [7] is -0.493 (inactive); in assay [8] it was -0.877; in [9], -2.81; in [10] it was -1.31 (inactive); in assay [11], -1.61; in assay [12] it was 0.479 (inactive). Also, the z-score is -1.04 (inactive) in [13]; 0.212 (inactive) in assay [15]; 0.351 (inactive) in assay [16]; -0.682 (inactive) in [17]; -0.118 (inactive) in assay [18]; -0.687 in assay [19]. Further, the values for the composite z-score in assay [14] and in [20] were 0.771 (inactive) and -0.13, respectively.

Consider `CCCNC(=O)[C@@]1(c2ccc([N+](=O)[O-])cc2)CC(=O)N(C2CCCCC2)[C@@H]1c1ccc(CO)cc1`, for which the z-score in assay [1] is 0.663; in assay [2], 0.29; in [3], 0.196; in assay [4] it was -0.409; in assay [5], 0.46; in assay [6], 0.536. The z-score in assay [7] is -1.19 (inactive); in [8] it was -0.506; in assay [9], 0.773; in [10], 1.13 (inactive); in assay [11] it was -0.347; in assay [12], 0.262 (inactive). The z-score was 0.411 (inactive) in assay [13]; 0.304 (inactive) in assay [15]; 1.83 (inactive) in [16]; 0.117 (inactive) in assay [17]; -0.194 (inactive) in assay [18]; 0.543 in assay [19]. In addition, the figures for the composite z-score in assay [14] and in assay [20] were 0.666 (inactive) and -0.173, respectively.

For the compound `O=C1NC(=O)C2C1C=CC(C(O)c1cccc3ccccc13)N2Nc1ccc(Cl)cc1Cl` (stereo not given), the z-score in assay [1] is -2.6; in assay [2] it was -0.132; in [3], -2.76; in assay [4], -3.71; in assay [5], -4.17; in assay [6], -4.07. Moreover, the z-score is -1.1 (inactive) in assay [7]; -0.962 in [8]; -0.213 in assay [9]; -0.993 (inactive) in assay [10]; -2.01 in [11]; -4.99 (inactive) in assay [12]. Also, the z-score in [13] was -1.66 (inactive); in assay [15] it was 0.875 (inactive); in assay [16], 0.981 (inactive); in [17], -0.693 (inactive); in [18], -0.726 (inactive); in assay [19] it was -1.84. The composite z-score in assay [14] was 0.847 (inactive); in assay [20] it was 0.351.

For the compound `O=C1C[C@@](C(=O)NCCN2CCOCC2)(c2ccc([N+](=O)[O-])cc2)[C@@H](c2ccc(CO)cc2I)N1C1CCCCC1`, the z-score in assay [1] is 0.465; in assay [2], 0.267; in [3] it was -0.696; in [4], -1.55; in [5], -0.764; in assay [6], 2.87. The z-score in assay [7] was 0.264 (inactive); in assay [8], -0.444; in [9] it was 0.267; in [10], 2.01 (inactive); in [11] it was 0.95; in assay [12], -2.72 (inactive). Also, the z-score in [13] was 1.11 (inactive); in assay [15], -0.261 (inactive); in assay [16], -1.19 (inactive); in assay [17] it was 0.497 (inactive); in assay [18] it was 0.356 (inactive); in assay [19], 0.891. Further, the composite z-score in assay [14] is 0.362 (inactive); in assay [20], 0.0223.

For `C=C(C)[C@@H]1CC=C(C(O)C2C=CC3C(=O)N(c4ccccc4)C(=O)C3N2Nc2ccccc2F)CC1` (stereo not given in full), the z-score was -0.644 in assay [1]; -0.466 in assay [2]; 0.27 in assay [3]; -2.18 in assay [4]; 0.123 in assay [5]; -1.05 in assay [6]. Moreover, the z-score is -1.74 (inactive) in [7]; -0.872 in [8]; -0.043 in assay [9]; -0.35 (inactive) in assay [10]; -0.91 in assay [11]; 0.966 (inactive) in [12]. Moreover, the z-score is -0.773 (inactive) in assay [13]; 1.51 (inactive) in [15]; 2.01 (inactive) in assay [16]; -0.96 (inactive) in assay [17]; -0.829 (inactive) in [18]; -1.09 in [19]. The results for the composite z-score in [14] and in assay [20] were 1.63 (inactive) and 0.0806, respectively.

Regarding `CN(C)CCCNC(=O)[C@@H]1c2ccccc2C(=O)N(Cc2ccccc2Cl)[C@H]1c1ccc(CO)cc1`, the z-score in assay [1] is 0.904; in assay [2], 0.841; in assay [3], 0.112; in assay [4], -0.147; in [5], -0.872; in assay [6] it was 1.5. In addition, the z-score in assay [7] is 0.517 (inactive); in assay [8], 0.114; in assay [9], 0.599; in [10], 0.508 (inactive); in [11], 0.248; in [12] it was -0.433 (inactive). The z-score in [13] is 0.608 (inactive); in assay [15], 0.0561 (inactive); in assay [16], -0.39 (inactive); in assay [17], 0.206 (inactive); in assay [18], -0.2 (inactive); in [19], 0.179. For the same compound, the results for the composite z-score in assay [14] and in assay [20] were 0.411 (inactive) and -0.02, respectively.

With `CN1C(=O)C2C=CC(C(O)C#Cc3ccccc3)N(Nc3ccccc3)C2C1=O` (stereo not given), the z-score in assay [1] is -1.12; in [2], -0.341; in assay [3], -0.255; in assay [4] it was -1.05; in assay [5], -0.398; in assay [6], -1.36. Besides, the z-score in assay [7] was 0.39 (inactive); in assay [8], -1; in assay [9], -1; in assay [10] it was 0.699 (inactive); in assay [11], -0.264; in [12], -1.36 (inactive). For the same compound, the z-score was -1.06 (inactive) in [13]; -0.103 (inactive) in assay [15]; 1.39 (inactive) in [16]; -0.0835 (inactive) in [17]; -1.05 (inactive) in [18]; -0.633 in [19]. For the same compound, the composite z-score was 0.164 (inactive) in assay [14] and 0.394 in assay [20].

In the case of `O=C1O[C@H](c2ccccc2)[C@H](c2ccccc2)N2[C@H]1[C@@H](C(=O)Nc1nc3ccccc3s1)[C@]1(C(=O)Nc3ccc(C#CCCO)cc31)[C@H]2c1ccc(O)cc1`, the z-score in [1] was 0.695; in assay [2] it was 0.215; in assay [3], -0.257; in assay [4], -2.26; in assay [5], -3.96; in assay [6], -3.86. In addition, the z-score in assay [7] was -0.525 (inactive); in assay [8], -1.25; in [9] it was -1.48; in [10], 0.679 (inactive); in assay [11], 0.506; in [12] it was 0.14 (inactive). The z-score is 0.157 (inactive) in assay [13]; 1.04 (inactive) in assay [15]; 0.604 (inactive) in assay [16]; 0.266 (inactive) in [17]; 0.145 (inactive) in assay [18]; -2.4 in assay [19]. The composite z-score is -0.253 (inactive) in [14] and 1.01 in assay [20].

In the case of `COCCOC(=O)N1C(=O)[C@@]2(c3cc(C#CCC(C(=O)OC)C(=O)OC)ccc31)[C@H](C(=O)N1CCc3cc(OC)c(OC)cc3C1)[C@H]1C(=O)O[C@H](c3ccccc3)[C@H](c3ccccc3)N1[C@@H]2c1ccc(OCCO)cc1`, the z-score in [1] is 0.206; in [2], 0.105; in assay [3], 1.42; in assay [4], -0.219; in assay [5] it was 0.0896; in assay [6], -0.781. The z-score in [7] was 0.512 (inactive); in assay [8], -0.637; in assay [9] it was -1.28; in [10], -0.225 (inactive); in [11], -0.679; in assay [12] it was 1.63 (inactive). The z-score is -0.348 (inactive) in [13]; 2.39 (inactive) in assay [15]; 2.8 (inactive) in [16]; -0.132 (inactive) in assay [17]; 0.325 (inactive) in assay [18]; 0.847 in assay [19]. Further, the composite z-score in assay [14] was -1.34 (inactive); in assay [20], -0.332.
